Among the data in PubChem BioAssay (NCI) are growth values, retold here.

Molecules are shown by their SMILES. The panel holds about 83,000 compounds, 20% with a hit somewhere; the sample as a whole holds those more often.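 Percent growth is the endpoint: 0 to 100 indicates growth inhibition (40 means 60% inhibition), 0 means no net growth, and negative values indicate cell death.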 Values without a mark were called inactive. Calls of active or inactive are those of the source. The calls were made as follows: active = growth percent below 10; inactive = the rest.

Test systems include NCI-H23 lung; NCI-H226 lung; HOP-62 NSCLC; NCI-H460 lung; HOP-92 NSCLC; NCI-H522 lung; A549/ATCC NSCLC; 786-0 renal; COLO 205 colon; DU-145 prostate; K-562 leukemia; MALME-3M melanoma; MDA-MB-231 breast; RXF 393 renal; SF-268 CNS; SF-295 CNS; SF-539 CNS; M14 melanoma; UACC-257 melanoma.
Holding throughout (test): NCI-60 one-dose screen, 48 h (100 = growth as untreated, 0 = no growth, -100 = all killed)
What all share (conditions): 10 µM

On to `O=C(CCNC(=O)c1nc(-c2ccccc2)n(-c2ccc(Cl)cc2)n1)NO`, for which the growth is 101% in the assay with NCI-H23 lung; 96.7% in the assay with NCI-H226 lung; 83.7% with HOP-62 NSCLC; 104% in the assay on NCI-H460 lung; 108% in the assay with HOP-92 NSCLC; 82.4% in the assay with NCI-H522 lung. The growth is 88.6% with A549/ATCC NSCLC; 96.2% with 786-0 renal; 94.8% in the assay with COLO 205 colon; 102% in the assay with DU-145 prostate; 105% in the assay with K-562 leukemia; 97.4% in the assay with MALME-3M melanoma. Also, the growth with MDA-MB-231 breast is 102%; with RXF 393 renal, 99.6%; in the assay with SF-268 CNS, 93.9%; with SF-295 CNS, 99%; with SF-539 CNS it was 84.6%; in the assay with M14 melanoma, 97%.

As for `CNC(=O)c1cn2c3c(c(N4CCN(C)CC4)c(F)cc3c1=O)OC[C@@H]2C`, the growth in the assay with NCI-H23 lung is 96.3%; in the assay with NCI-H226 lung, 93%; with HOP-62 NSCLC it was 94.5%; in the assay with NCI-H460 lung it was 103%; in the assay with HOP-92 NSCLC it was 98.5%; in the assay on NCI-H522 lung, 90.4%. Besides, the growth in the assay on A549/ATCC NSCLC is 95.7%; in the assay with 786-0 renal it was 96.2%; in the assay on COLO 205 colon it was 110%; with DU-145 prostate it was 104%; in the assay on K-562 leukemia, 102%; with MALME-3M melanoma it was 106%. Besides, the growth is 102% in the assay on MDA-MB-231 breast; 103% in the assay with RXF 393 renal; 97% with SF-268 CNS; 98.7% with SF-295 CNS; 105% with SF-539 CNS; 106% with M14 melanoma.

Regarding `CCN(CC)CCCOc1cccc2c1C(=O)c1cccc(OCCCN(CC)CC)c1C2=O`, the growth in the assay with NCI-H23 lung is 38.2%; in the assay on NCI-H226 lung it was 42.8%; in the assay with HOP-62 NSCLC it was 48.1%; in the assay with NCI-H460 lung, 16.5%; in the assay on HOP-92 NSCLC, 21.2%; with NCI-H522 lung it was 43.8%. In addition, the growth was 22.3% in the assay with A549/ATCC NSCLC; 40.8% in the assay with 786-0 renal; -12% (active) in the assay on COLO 205 colon; 38.4% with DU-145 prostate; 16.1% in the assay on K-562 leukemia; 39.9% with MALME-3M melanoma. Besides, the growth with MDA-MB-231 breast was 35.5%; in the assay with RXF 393 renal, 31.2%; with SF-268 CNS, 44.3%; in the assay with SF-295 CNS it was 45.2%; in the assay on SF-539 CNS it was 40.2%; in the assay on UACC-257 melanoma, 47.9%. Moreover, the growth in the assay on M14 melanoma was 48.1%.

For `COc1cc(C(=O)/C(C)=C/c2c[nH]c3ccccc23)cc(OC)c1OC`, the growth in the assay on NCI-H23 lung is 32.3%; with NCI-H226 lung, 61.7%; with HOP-62 NSCLC, 39.2%; in the assay on NCI-H460 lung it was 9.7% (active); with HOP-92 NSCLC, 47.1%; in the assay with NCI-H522 lung, -19.4% (active). Also, the growth with A549/ATCC NSCLC is 11.6%; in the assay on 786-0 renal, 11%; in the assay on COLO 205 colon it was -39.2% (active); in the assay on DU-145 prostate it was 2.39% (active); in the assay on K-562 leukemia, 14.3%; in the assay on MALME-3M melanoma, 68.1%. The growth in the assay on MDA-MB-231 breast is 16.1%; in the assay on RXF 393 renal, 46.2%; in the assay on SF-268 CNS, 26.8%; in the assay on SF-295 CNS, 12.4%; with SF-539 CNS, -3.72% (active); with M14 melanoma it was -1.18% (active).

As for `Cc1ccc(/C=C/C(=O)C(=O)/C=C/c2ccc(C)cc2)cc1`, the growth in the assay with NCI-H23 lung is 95.4%; in the assay on NCI-H226 lung, 107%; in the assay with HOP-62 NSCLC, 109%; in the assay with NCI-H460 lung, 104%; in the assay on HOP-92 NSCLC, 108%; in the assay on NCI-H522 lung, 81.7%. Moreover, the growth was 86.2% in the assay on A549/ATCC NSCLC; 96.9% in the assay with 786-0 renal; 110% with COLO 205 colon; 112% in the assay on DU-145 prostate; 95.2% in the assay on K-562 leukemia; 96.8% in the assay with MALME-3M melanoma. Also, the growth was 106% in the assay with MDA-MB-231 breast; 117% in the assay on RXF 393 renal; 108% with SF-268 CNS; 101% in the assay on SF-295 CNS; 96.2% with SF-539 CNS; 95.2% in the assay on M14 melanoma.

`CC(=O)N[C@H](C(=O)N[C@@H](CCCNC(=N)N)C(=O)N[C@@H](CCCCN)C(=O)N[C@@H](CCCNC(=N)N)C(=O)N[C@]1(C)CCC/C=C\CCC[C@@](C)(C(=O)N[C@@H](CC(C)C)C(=O)N[C@@H](CC(C)C)C(=O)N[C@@H](CCC(N)=O)C(=O)N[C@@H](CCC(=O)O)C(=O)N[C@@H](CCCNC(=N)N)C(=O)N[C@@H](CCC(=O)O)C(=O)N[C@@H](CC(C)C)C(=O)N[C@H](C(=O)N[C@@H](CCC(=O)O)C(N)=O)C(C)C)NC(=O)[C@H](CCCNC(=N)N)NC(=O)[C@H](CC(C)C)NC1=O)C(C)C`: the growth with NCI-H23 lung is 106%; in the assay on NCI-H226 lung it was 102%; in the assay with HOP-62 NSCLC, 109%; in the assay with NCI-H460 lung, 105%; with HOP-92 NSCLC it was 115%; in the assay on NCI-H522 lung, 96.8%. The growth in the assay on A549/ATCC NSCLC is 94.7%; in the assay on 786-0 renal, 98.1%; in the assay with COLO 205 colon, 102%; in the assay on DU-145 prostate, 99.7%; with K-562 leukemia, 104%; in the assay with MALME-3M melanoma it was 137%. Besides, the growth in the assay on MDA-MB-231 breast is 108%; in the assay on RXF 393 renal, 119%; with SF-268 CNS it was 101%; with SF-295 CNS, 106%; in the assay on SF-539 CNS, 102%; in the assay on M14 melanoma it was 107%.
